ASM inhibitor: human S-ASM enzyme inhibition; 340,000 compounds, 0.006% hits; placental ASM, HMU-PC fluorogenic substrate, 60 min; Potency, µM (series often up to 57.5 µM), for inactives: at the highest dose activity change, negative = inhibition, most hits filed as inhibitors; further: potency means the concentration at half of the fitted maximal effect
Target sequence (P17405 47-631 limits assumed): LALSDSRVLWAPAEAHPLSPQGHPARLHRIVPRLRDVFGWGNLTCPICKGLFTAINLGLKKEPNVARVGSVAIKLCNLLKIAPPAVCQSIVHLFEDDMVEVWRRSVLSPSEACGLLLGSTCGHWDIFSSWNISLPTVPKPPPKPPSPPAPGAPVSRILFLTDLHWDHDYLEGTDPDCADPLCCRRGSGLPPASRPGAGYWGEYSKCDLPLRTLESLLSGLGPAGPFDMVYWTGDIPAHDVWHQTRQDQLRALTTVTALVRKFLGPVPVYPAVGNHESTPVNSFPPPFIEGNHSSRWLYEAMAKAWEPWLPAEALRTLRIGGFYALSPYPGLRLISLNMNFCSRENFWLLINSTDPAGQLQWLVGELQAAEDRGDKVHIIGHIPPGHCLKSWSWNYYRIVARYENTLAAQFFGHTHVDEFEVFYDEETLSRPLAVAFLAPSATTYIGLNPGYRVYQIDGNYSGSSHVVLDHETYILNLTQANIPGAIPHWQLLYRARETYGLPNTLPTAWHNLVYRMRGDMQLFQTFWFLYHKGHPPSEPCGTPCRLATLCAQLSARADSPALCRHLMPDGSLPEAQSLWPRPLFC
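Human placenta-derived ASM enzyme was preincubated with compound for 10 minutes at room temperature, then given fluorogenic substrate HMU-PC0 (9 uM final) for 60 minutes at 37 °C; a pH 10 stop preceded fluorescence reading at Ex 386/Em 447 nm.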
HepG2 tox: counter-screen for TGF-b inhibitors: cytotoxicity in HepG2 cells. HepG2 CAGA-GFP viability, ATP luminescence, 18 h. Potency, µM (series often up to 46.1 µM), for inactives: at the highest dose activity change, negative = cytotoxicity, most hits filed as cytotoxic. 410,000 compounds, 0.76% hits. AID 588856; further: potency means the concentration at half of the fitted maximal effect
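HepG2 CAGA-GFP cells (1000/well, DMEM with 1% FBS) received compound, then TGF-beta at 500 pg/mL final, and were incubated 18 hours at 37 degrees C. Viability was read by CellTiter-Glo luminescence. Media-only wells were set as complete cell-killing and DMSO as no toxicity.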
TGFb SMAD3 inh: TGF-b pathway inhibition. 410,000 compounds, 1.2% hits. HepG2 CAGA-GFP TGF-b/SMAD3 reporter, GFP fluorescence, 18 h; TGF-beta stimulated, 500 pg/mL final. Potency, µM (series often up to 46.1 µM), without a hit: at the highest dose activity, negative = inhibition, most hits filed as inhibitors. AID 588855; further: potency means the concentration at half of the fitted maximal effect; on the % scale 0 is the no-effect control and ±100 the full control effect; nearly all actives have a fitted effect of over 65% in size
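GFP signal (ex488/em500-530) from TGF-beta-stimulated HEPG2 CAGA-GFP cells, 500 pg/mL final, 18 h at 37 degrees C in DMEM plus 1% FBS, normalized to unstimulated and DMSO-stimulated controls.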
TDP1 cell CPT: growth inhibition of DT40 Tdp1-/-;hTDP1 cells with camptothecin (screen for TDP1 inhibitors). chicken DT40 Tdp1-/-;hTDP1 cells + 20 nM CPT, ATP luminescence, 48 h. Potency, µM (top dose mostly 46.2 µM), for the others: at the highest dose activity change, negative = growth inhibition, actives largely listed as inhibitors. 420,000 compounds, 12% hits; further: potency means the concentration at half of the fitted maximal effect; on the % scale 0 is the no-effect control and ±100 the full control effect; nearly all actives have a fitted effect of over 55% in size
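Cell growth measured by CellTiter-Glo luminescence after a minimum 48 h, 37 C compound exposure with 20 nM CPT in Tdp1-knockout DT40 cells stably expressing hTDP1, seeded 400/well; qHTS titration format.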
IL-1B inflam inh: inhibitors of inflammasome signaling (IL-1 beta secretion) | AID 743279 | 360,000 compounds, 4.7% hits | activity change, % at 57.5 µM | THP-1 LPS/ATP IL-1B secretion, AlphaLISA, 16 h; hits give low values; in the data active means activity change below about -50%; inconclusive means mostly about -30% to -49%; further: on the % scale 0 is the no-effect control and ±100 the full control effect
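THP-1 cells pretreated 1 hr with compounds (up to 57.5 uM final), then stimulated with LPS (250 ng/mL final) plus ATP (1.25 mM final); secreted IL-1B measured by AlphaLISA after 16 hr, decreased signal indicating inhibition.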
TDP1 cell noCPT: qHTS for Inhibitors of human tyrosyl-DNA phosphodiesterase 1 (TDP1): qHTS in cells in absence of CPT; DT40 Tdp1-/- hTDP1 cells, no CPT, ATP luminescence, 48 h; Potency, µM (doses to about 46.2 µM), for the others: top-dose activity change, negative = growth inhibition, actives largely listed as inhibitors; 420,000 compounds, 15% hits; further: potency means the concentration at half of the fitted maximal effect; on the % scale 0 is the no-effect control and ±100 the full control effect; nearly all actives have a fitted effect of over 55% in size
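DT40 Tdp1-/-;hTDP1 cells, no CPT (DMSO vehicle only), 400 cells/well; compounds pin-transferred; ≥48 hr, 37 °C; CellTiter-Glo 30 min RT dark, luminescence read.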
* marks the source's active call; other numbers are inactive results; ? = inconclusive; nt = no result given; ! = not confirmed by another sample. Rows were chosen to be rich in hits. Some 19% of all compounds tested hit in one or more screens of this group. Unless noted, the call rests on the fitted dose curve; in most records, active means well fitted curve in the direction sought with a large enough effect; inconclusive means small, poorly fitted or top-dose-only effect, or another doubt; inactive means no such curve, though single readings can be large; an effect the other way counts as inactive or inconclusive.

SMILES	ASM inhibitor	HepG2 tox	TGFb SMAD3 inh	TDP1 cell CPT	IL-1B inflam inh	TDP1 cell noCPT
CCCSc1ncc(Cl)c(C(=O)Nc2c(C(=O)c3ccc(F)cc3)oc3ccccc23)n1	nt	2%	nt	19%	nt	-6%
COc1ccc(C#Cc2ccc(C3=CC(=O)CC(C)(C)C3=O)cc2)cc1	nt	-31%	-4%	?	-9	16µM*
O=C(Nc1cccc(-c2nc3ncccc3o2)c1)c1ccc(-c2cccc(Cl)c2Cl)o1	nt	-4%	-16%	5.8µM*	nt	6.5µM*
CCCCCC(=O)N1C[C@H](n2cc(-c3ccc(F)cc3)nn2)[C@@H](O)C[C@@H]1c1ccc(Cl)cc1	nt	-107%	?	?	?	26µM*
CCN(C(=O)c1cccc(S(=O)(=O)N2CCc3ccccc32)c1)C1CCS(=O)(=O)C1 (stereo unspecified)	-4%	32%	20%	?	8	?
Cc1cccc(-n2c(SCC(=O)Nc3ccc(C)c(C)c3)nc3n[nH]c(C)c3c2=N)c1	nt	-26%	?	10µM*	nt	7.3µM*
CSc1ccc(CSCC(=O)N2CCN(S(=O)(=O)c3ccc(C)cc3C)CC2)cc1	-2%	-20%	-17%	26µM*	-29	?
CCOC(=O)Cc1nnc(NC(=O)C(CC)Sc2nncn2C)s1 (stereo unspecified)	2%	1%	9%	7%	14	-1%
Cc1ccc(S(=O)(=O)N2CCCCC2CCNC(=O)C(=O)NCCc2ccco2)cc1 (stereo unspecified)	-3%	5%	-27%	2.9µM*	7	4.1µM*
CC(C)C(=O)N1CCN(c2ccccc2NC(=O)c2cccc(Cl)c2)CC1	1%	-19%	-1%	?	?	16µM*
O=S(=O)(c1ccccc1)N1CCN(c2ncnc3scc(-c4ccccc4)c23)CC1	-1%	6%	4%	16µM*	-4	?
Cc1ccccc1OCC(=O)Nc1ccc(N2CCN(C)CC2)c(Cl)c1	0%	-18%	-13%	?	?	15µM*
N=C(N)SCc1ccccn1	3%	-9%	-5%	?	-11	-29%
OC(COCC(F)(F)C(F)(F)C(F)(F)C(F)F)Cn1c2ccccc2c2ccccc21 (stereo unspecified)	nt	18µM*	?	13µM*	-103*	8.2µM*
COc1ccccc1N1CCN(CCCCOc2ccc(C)cc2C)CC1	-1%	-16%	-21%	?	-1	?
CCOC(=O)c1ccccc1NC(=O)N(Cc1ccc(C)cc1)Cc1cccn1-c1nnc(N2CCCC2=O)s1	nt	-3%	-2%	23µM*	nt	18µM*
Cc1ccc2nc(N)nnc2c1	nt	-13%	-13%	?	-3	0.52µM*
CC1CCN(C(=O)CSc2nnc3ccc(-c4cccnc4)nn23)CC1	0%	-40%	0%	1%	-57*	-25%
Cc1ccc(NC(=O)c2cc3c(-c4ccccc4)nn(-c4ccccc4)c3s2)cc1	nt	7%	4%	nt	nt	nt
CC1CCN(C(=O)C(C)NCc2ccc(F)cc2)CC1 (stereo unspecified)	3%	9%	1%	?	11	21µM*
CC1=Nc2cc(C(=O)NCCc3ccccc3)ccc2Sc2c(C)ccc(C)c21	nt	-19%	6.3µM*	nt	nt	nt
COc1cccc(C(=O)Nc2ccccc2-c2nnc(-c3cccc(OC)c3)o2)c1	nt	-50%	12%	9.2µM*	nt	12µM*
Cc1nn(-c2ccccc2)c(C)c1/C=N/NC(=O)c1cccs1	-5%	-22%	-7%	9.2µM*	13	15µM*
CCCOc1ccc(CCc2n[nH]c(=S)n2Cc2ccccc2)cc1	-10%	-52%	?	?	-10	21µM*
COc1cccc(-c2cc(C(=O)Nc3ccc([N+](=O)[O-])cn3)c3ccccc3n2)c1	-1%	-7%	?	?	-5	12µM*
SMILES	ASM inhibitor	HepG2 tox	TGFb SMAD3 inh	TDP1 cell CPT	IL-1B inflam inh	TDP1 cell noCPT
CCOc1ccc(CCNC(=O)c2cn(C)c3ccc(S(=O)(=O)N4CCCCCC4)cc3c2=O)cc1OCC	nt	8%	-10%	?	nt	?
COc1ccc(C(=O)N2CCc3cc(OC)c(OC)cc3C2COc2ccc3c(C)cc(=O)oc3c2)c(OC)c1 (stereo unspecified)	nt	-12%	-17%	2%	nt	-21%
CCCCCn1c(=O)[nH]c2cc(C(=O)N3CCN(c4ccc(F)cc4)CC3)ccc2c1=O	-8%	-34%	-21%	?	7	8.2µM*
COC(=O)c1cnc(Oc2ccc(NC(=O)NC(=O)c3c(OC)cccc3OC)cc2)cc1C(F)(F)F	-2%	5%	?	1.2µM*	47	1.3µM*
O=[N+]([O-])c1ccc2cc[nH]c2c1	0%	-1%	7%	-13%	2	-20%
Cc1ccc2nc(C3CCN(S(=O)(=O)c4ccc5ccccc5c4)CC3)[nH]c2c1	-7%	-20%	?	?	-69*	?
COc1ccc(CC(=O)NC(C)CCc2ccccc2)cc1OC (stereo unspecified)	6%	9%	1%	-18%	1	?
CCOC(=O)COc1c(OC)cc(Cl)cc1C1Nc2ccccc2C(=O)N1c1ccccc1 (stereo unspecified)	294%	-2%	-2%	-27%	13	-26%
Cc1ccccc1N(CC(=O)NCCSCc1ccccc1)S(C)(=O)=O	5%	-8%	-14%	-3%	19	-2%
Cc1ccnc(NC(=O)c2cccc(OC(F)F)c2)n1	2%	-16%	-1%	-15%	-13	-13%
O=C(CCc1ccccc1)Nc1ccc2c(c1)C(=O)OC2	0%	1%	0%	9%	6	-18%
CCOC(=O)CSC1=NC(=O)/C(=C\c2ccc(Cl)cc2)S1	6%	-41%	9%	4.6µM*	?	7.3µM*
Cc1ccc(-n2cc(CNCCCN3CCCC3=O)c(-c3ccc(F)cc3)n2)cc1	-1%	-36%	?	?	-68*	18µM*

Screens: PubChem, National Center for Advancing Translational Sciences (NCATS)
